Measurements reported in the supplement of paper PMC13380429.

Experiments:
[1] = test system: Vero E6 infected with SARS-CoV-2; experiment: morphology score (similarity to uninfected cells); higher = more like uninfected cells; settings: 24 h
[2] = test system: Vero E6 infected with SARS-CoV-2; experiment: SARS-CoV-2 infection rate relative to infected DMSO; higher = more infection, active = 60 or less; settings: 24 h

Nc1nc(Nc2ccc(S(N)(=O)=O)cc2)nn1C(=O)c1c(F)cccc1F (0.833333 µM)
morphology score [1]: -0.114 | SARS-CoV-2 infection rate [2]: 120% (inactive)

CC(C)=CCC/C(C)=C/CNCCNC1C2CC3CC(C2)CC1C3 (configuration not stated) (10 µM)
morphology score [1]: 0.122 | SARS-CoV-2 infection rate [2]: 94.5% (inactive)

CS(=O)(=O)OCCCCOS(C)(=O)=O [busulfan] (10 µM)
morphology score [1]: -0.026 | SARS-CoV-2 infection rate [2]: 102% (inactive)

CN(CCOc1ccc(C[C@H](Nc2ccccc2C(=O)c2ccccc2)C(=O)O)cc1)c1ccccn1 (10 µM)
morphology score [1]: 0.317 | SARS-CoV-2 infection rate [2]: 70% (inactive)

CCC1(c2ccccc2)C(=O)NCNC1=O [primidone] (10 µM)
morphology score [1]: 0.097 | SARS-CoV-2 infection rate [2]: 102% (inactive)

O=S(=O)(c1cccc2c(O)nccc12)N1CCCNCC1 [hydroxyfasudil] (10 µM)
morphology score [1]: 0.355 | SARS-CoV-2 infection rate [2]: 108% (inactive)

COc1ccc2cc(OCC3(C(=O)O)CN(C(=O)c4ccc(F)cc4)C3)ccc2c1 (10 µM)
morphology score [1]: 0.0418 | SARS-CoV-2 infection rate [2]: 110% (inactive)

O=P(O)(NCCCl)NCCCl [palifosfamide] (10 µM)
morphology score [1]: -0.0297 | SARS-CoV-2 infection rate [2]: 107% (inactive)

C=C[C@H]1CN2CC[C@H]1CC2C(OC(=O)OCC)c1ccnc2ccc(OC)cc12 (stereo in doubt) [quinine-ethyl-carbonate] (10 µM)
morphology score [1]: 0.215 | SARS-CoV-2 infection rate [2]: 99% (inactive)

Cc1cn([C@H]2C=C[C@@H](CO)O2)c(=O)[nH]c1=O [stavudine] (10 µM)
morphology score [1]: 0.031 | SARS-CoV-2 infection rate [2]: 106% (inactive)

O=C(Nc1ccncc1)c1cc([N+](=O)[O-])ccc1Cl (10 µM)
morphology score [1]: 0.143 | SARS-CoV-2 infection rate [2]: 87% (inactive)

Clc1ccc(C(OCCN2CCCCC2)c2ccccc2)cc1 (configuration not stated) [cloperastine] (10 µM)
morphology score [1]: 0.412 | SARS-CoV-2 infection rate [2]: 75.5% (inactive)

COc1cc(C(=S)N2CCOCC2)ccc1O [vanitiolide] (10 µM)
morphology score [1]: 0.152 | SARS-CoV-2 infection rate [2]: 102% (inactive)

NS(=O)(=O)NCCNc1nonc1/C(=N/O)Nc1ccc(F)c(Br)c1 (10 µM)
morphology score [1]: 0.162 | SARS-CoV-2 infection rate [2]: 112% (inactive)

CC(=O)Nc1c(I)c(C(=O)O)c(I)c(N(C)C(C)=O)c1I [metrizoic-acid] (10 µM)
morphology score [1]: 0.0802 | SARS-CoV-2 infection rate [2]: 108% (inactive)

CC(=O)NS(=O)(=O)c1ccc(NC(=O)c2ccccc2C(=O)O)cc1 [phthalylsulfacetamide] (10 µM)
morphology score [1]: 0.21 | SARS-CoV-2 infection rate [2]: 99.5% (inactive)

COC(=O)c1ccc(O)cc1 [methylparaben] (10 µM)
morphology score [1]: -0.112 | SARS-CoV-2 infection rate [2]: 114% (inactive)

NCCNC(=O)c1ccc(Cl)cn1 [lazabemide] (10 µM)
morphology score [1]: 0.0341 | SARS-CoV-2 infection rate [2]: 106% (inactive)

CC(C)NCC(O)c1ccccc1Cl (configuration not stated) [clorprenaline] (10 µM)
morphology score [1]: 0.125 | SARS-CoV-2 infection rate [2]: 96.5% (inactive)

C=C(c1ccccc1OCc1cccc(Cl)c1)n1ccnc1 [croconazole] (10 µM)
morphology score [1]: 0.0614 | SARS-CoV-2 infection rate [2]: 104% (inactive)

C[C@H](Nc1cc(-c2cnn(C)c2)cc(Nc2cnccn2)n1)c1ccc(F)cc1 (0.833333 µM)
morphology score [1]: -0.112 | SARS-CoV-2 infection rate [2]: 114% (inactive)

OC(CN1CCN(c2cccc(Cl)c2)CC1)C(c1ccccc1)c1ccccc1 (configuration not stated) (10 µM)
morphology score [1]: -0.0067 | SARS-CoV-2 infection rate [2]: 96.5% (inactive)

N#Cc1cc(CN2CCC(Nc3ncnc4sc(Cl)cc34)CC2)ccc1F (10 µM)
morphology score [1]: -0.299 | SARS-CoV-2 infection rate [2]: 116% (inactive)

CC(=O)c1c(O)cc(C)oc1=O [dehydroacetic-acid] (10 µM)
morphology score [1]: 0.121 | SARS-CoV-2 infection rate [2]: 93.5% (inactive)

O=c1c(O)c(-c2ccc(O)cc2)oc2cc(O)cc(O)c12 [kaempferol] (10 µM)
morphology score [1]: 0.215 | SARS-CoV-2 infection rate [2]: 108% (inactive)

NC[C@@H]1CC[C@@H](N)[C@@H](O[C@H]2[C@H](O)[C@@H](O[C@H]3O[C@H](CO)[C@@H](O)[C@H](N)[C@H]3O)[C@H](N)C[C@@H]2N)O1 [dibekacin] (10 µM)
morphology score [1]: 0.0218 | SARS-CoV-2 infection rate [2]: 103% (inactive)

CC(C)[C@H](O)C(=O)N[C@@H](C)C(=O)N[C@@H]1C(=O)N(C)CCc2ccccc21 [semagacestat] (10 µM)
morphology score [1]: 0.0376 | SARS-CoV-2 infection rate [2]: 120% (inactive)

C=CCN1C[C@H](C)N([C@H](c2ccc(C(=O)N(CC)CC)cc2)c2cccc(OC)c2)C[C@H]1C (10 µM)
morphology score [1]: -0.00563 | SARS-CoV-2 infection rate [2]: 106% (inactive)

Fc1ccc(Cl)cc1-c1nc(Nc2ccncc2)c2nccnc2n1 (10 µM)
morphology score [1]: 0.0882 | SARS-CoV-2 infection rate [2]: 101% (inactive)

OC[C@@H](O)[C@@H](O)[C@@H](O)CO [ribitol] (10 µM)
morphology score [1]: 0.073 | SARS-CoV-2 infection rate [2]: 105% (inactive)

c1ccc(CN2CCC3(CCc4ccccc43)CC2)cc1 (10 µM)
morphology score [1]: 0.228 | SARS-CoV-2 infection rate [2]: 80.5% (inactive)
